From PubChem BioAssay
KCNQ2 inh = inhibitors of rat KCNQ2 potassium channel; AID 2156; B-score at 10 µM; 1.1% of 310,000 active; CHO-K1 KCNQ2, FluxOR thallium flux, 20 min; active compounds read low;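 active means fluorescence ratio B-score at most minus 3 library SDs, with starting brightness B-score within 2 library SDs, cut at about -5.5 in these data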
Target sequence (O88943 whole entry, looked up): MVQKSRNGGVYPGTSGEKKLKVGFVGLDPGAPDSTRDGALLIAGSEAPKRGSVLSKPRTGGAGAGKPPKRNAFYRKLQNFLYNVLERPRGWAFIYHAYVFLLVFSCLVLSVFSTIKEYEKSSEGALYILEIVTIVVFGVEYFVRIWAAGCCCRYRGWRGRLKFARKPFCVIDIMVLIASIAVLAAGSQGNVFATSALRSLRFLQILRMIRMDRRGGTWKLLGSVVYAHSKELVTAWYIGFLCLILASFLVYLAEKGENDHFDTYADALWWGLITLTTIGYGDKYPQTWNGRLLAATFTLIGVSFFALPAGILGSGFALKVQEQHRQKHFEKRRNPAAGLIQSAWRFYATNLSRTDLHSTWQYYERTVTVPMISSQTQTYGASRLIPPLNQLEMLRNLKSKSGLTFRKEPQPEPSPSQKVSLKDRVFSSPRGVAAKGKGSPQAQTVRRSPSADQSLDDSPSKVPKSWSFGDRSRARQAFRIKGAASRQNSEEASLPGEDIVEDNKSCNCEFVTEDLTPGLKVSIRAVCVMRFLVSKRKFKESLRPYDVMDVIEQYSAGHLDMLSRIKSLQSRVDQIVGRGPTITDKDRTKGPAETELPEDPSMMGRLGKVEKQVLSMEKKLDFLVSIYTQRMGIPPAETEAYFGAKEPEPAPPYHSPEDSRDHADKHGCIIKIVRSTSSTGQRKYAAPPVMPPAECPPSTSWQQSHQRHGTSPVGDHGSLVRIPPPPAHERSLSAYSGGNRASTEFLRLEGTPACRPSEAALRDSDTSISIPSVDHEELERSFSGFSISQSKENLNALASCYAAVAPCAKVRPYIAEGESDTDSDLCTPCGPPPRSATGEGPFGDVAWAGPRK
KCNQ2 pot = KCNQ2 (rat) channel potentiation; CHO-K1 KCNQ2, FluxOR thallium flux fluorescence; active compounds read high; B-score at 10 µM; 0.54% of 310,000 active;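 active means fluorescence ratio B-score at least 3 SD of library B-scores, with initial fluorescence B-score within 3 of them, cut at about 5.3 in these data; same plate scores as AID 2156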;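 further: B-score of peak minus minimum over baseline fluorescence ratio after K+ and Tl+ stimulus; positive B-score means potentiation of KCNQ2 with more thallium influx and brighter signal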
KCNQ2 inh conf = confirmation of rat KCNQ2 potassium channel inhibitors | 57% of 1,000 active | activity change, negative = inhibition, % at 10 µM | KCNQ2-expressing cells, thallium flux, inhibition; active compounds read low | shares compounds with KCNQ2 inh;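 further: 0% = vehicle wells and values are ratio percent relative to vehicle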
KCNQ1 spec = human KCNQ1 activity in KCNQ2 inhibitor specificity screen | shares compounds with KCNQ2 inh | KCNQ1-expressing cells, FluxOR thallium flux fluorescence; active compounds read low | activity change, negative = inhibition, % at 10 µM | 15% of 1,000 active | AID 493026;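 active means activity change at least 3 SD of negative controls below their mean in both duplicate wells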;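 further: CHO cells stably transfected with KCNQ1 and depolarized by potassium stimulus; peak minus minimum fluorescence over baseline after thallium addition; 0% = vehicle negative control and -100% = blank without thallium stimulus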
CHO Tl ctr = KCNQ2 inhibitor counter-screen hit in parental CHO cells; shares compounds with KCNQ2 inh; thallium flux counter-screen; active compounds read low; activity change, % at 10 µM; 14% of 1,000 active; AID 493029;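 further: 0% = vehicle negative controls with stimulus buffer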
KCNQ2 patch conf = confirmation of rat KCNQ2 potassium channel inhibitors; shares compounds with KCNQ2 inh; KCNQ2-expressing cells, automated patch clamp current; calls only at 10 µM; 49% of 550 active
* = called active by the depositor; i = inactive; . = not tested or not shown; + = active, no number. Most compounds without a hit are left out; they make up all but 1.6% or so of the library. Unless noted, how the calls were made is not given here.

SMILES	KCNQ2 inh	KCNQ2 pot	KCNQ2 inh conf	KCNQ1 spec	CHO Tl ctr	others
NS(=O)(=O)c1ccc(CNC(=O)NC23CC4CC(CC(C4)C2)C3)cc1	i	0.67	.	.	.
NS(=O)(=O)c1ccc(CCNCc2cc(Cl)ccc2OCc2ccccc2)cc1	i	1.7	.	.	.
COc1ccc2sc(NC(=O)c3ccco3)nc2c1	i	0.45	.	.	.
Cc1ccc(C(=O)NC(=O)CSc2ncccc2C(=O)O)cc1	i	1.2	.	.	.
O=C(CCN1CCc2ccccc2C1)c1ccc2c(c1)OCCO2	-8.3*	-8.3	-16%*	i	i	KCNQ2 patch conf=+
Cc1ccccc1OCC(=O)Nc1ccccc1N1CCCCC1	-10*	-10	-26%*	i	i	KCNQ2 patch conf=+
O=C1CC2c3ccccc3C1C1C(=O)N(CCO)C(=O)C21 (stereo not given)	i	1.6	.	.	.
C=CCN(C(=O)c1csnn1)C(C(=O)NC1CCCCC1)c1ccc(F)cc1 (stereo not given)	i	0.52	.	.	.
CCOC(=O)c1ccc(NC(=S)NC(=O)c2cncc(Br)c2)cc1	i	.	.	.	.
O=S(=O)(c1ccc(Br)s1)N1CCC(Cc2ccccc2)CC1	-9.3*	-9.3	i	i	i
O=C(OCc1cccc([N+](=O)[O-])c1)c1cnccn1	i	1.6	.	.	.
CC1(C)CCCN(C(=O)N2c3ccccc3Sc3ccccc32)C1	-8.6*	-8.6	i	i	i
NC(=O)C1CCN(C(=O)CCSCc2ccc(Cl)c(Cl)c2)CC1	i	.	.	.	.
CCOC(=O)C(CCCOc1cccc(CC)c1)C(=O)OCC	i	.	.	.	.
COc1cc2nc(Nc3ccc(C)c(C)c3)nc(N)c2cc1OC	i	.	.	.	.
CCOC(=O)c1ccc(-c2c(-c3ccc4c(c3)OCO4)noc2C)cc1F	i	.	.	.	.
CC1Oc2ccccc2N(CC(=O)N(Cc2ccccc2)Cc2ccccn2)C1=O (stereo not given)	-7.2*	-7.2	-16%*	i	i	KCNQ2 patch conf=+
Cc1ccc(C(C[N+](=O)[O-])Sc2ccc(N)cc2)cc1 (stereo not given)	-9.4*	-9.4	-30%*	i	i	KCNQ2 patch conf=i
CCC1C(=NO)C(CC)C(c2ccccc2)NC1c1ccccc1 (stereo not given)	-9.4*	-9.4	-39%*	i	i	KCNQ2 patch conf=i
O=C(NCc1ccco1)c1ccc(-c2ccccc2Cl)o1	-7.1*	-7.1	i	i	i
CCOC(=O)Cc1csc(NC(=S)NC(=O)c2ccccc2)n1	i	.	.	.	.
COc1ccc(Br)cc1CN(C)C(=O)c1ccccc1OCc1c(C)noc1C	-8.6*	-8.6	i	i	i
COc1ccccc1C(=O)C1CCCN(C(=O)CCn2cnnn2)C1 (stereo not given)	i	0.66	.	.	.
CN1/C(=C\C(=S)NC(=O)c2cccc(Br)c2)C(C)(C)c2ccccc21	-7.8*	-7.8	-22%*	i	i	KCNQ2 patch conf=+
COc1ccccc1CNC(=O)c1cn(C)c2ccc(S(=O)(=O)N3CCCCC3)cc2c1=O	i	0.01	.	.	.
SMILES	KCNQ2 inh	KCNQ2 pot	KCNQ2 inh conf	KCNQ1 spec	CHO Tl ctr	others
CCc1nc(SCC(=O)Nc2cc(C)ccc2OC)c2c(C)c(C)sc2n1	-6.8*	-6.8	i	i	i
COc1cccc(N2CCN(S(=O)(=O)c3cn(C)cn3)CC2)c1	i	.	.	.	.
COc1ccc2c(c1)c1ncn(CCN3CCCC3)c(=O)c1n2C	i	1.2	.	.	.
CCOC(=O)c1nnn(-c2nonc2N)c1CSc1nnc(N)s1	i	0.34	.	.	.
Cc1ccc(S(=O)(=O)Nc2ccccc2C(=O)N2CCCCCC2)cc1	i	.	.	.	.
CCC(C(=O)Nc1cccc(C(=O)O)c1C)c1ccccc1 (stereo not given)	i	0.43	.	.	.
Cc1ccc(NCCC(=O)c2cccs2)cc1C	-6.7*	-6.7	i	i	i
CC1=C(C)C(C)=C(C#N)C(=C(C#N)C#N)N1	i	.	.	.	.
